Sampled rows, rich in hits. Any-hit rate of the full collection: about 10%.
NIH3T3 tox: kills NIH 3T3 cells | 94,000 compounds, 4.3% hits | Potency, µM (doses to about 96.7 µM), for the others: at the highest dose activity change, negative = cytotoxicity, most hits filed as inhibitors | AID 1345082 | NIH 3T3 viability, CellTiter-Glo ATP luminescence, 48-72 h; further: nearly all actives have a fitted effect of over 55% in size
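Mouse fibroblast NIH 3T3 cells, 400 per well, received compound via pintool and were incubated for 48 or 72 hr prior to CellTiter-Glo ATP luminescence measurement.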
HEK cytotox: cytotoxic compounds in HEK 293 cells; HEK 293 viability, ATP luminescence (CellTiter-Glo), 48-72 h; Potency, µM (doses to about 115 µM), for inactives: top-dose activity change, negative = cytotoxicity, hits mostly inhibitors; 94,000 compounds, 6.6% hits; AID 1345083; further: nearly all actives have a fitted effect of over 60% in size
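Viability of HEK 293 cells, plated at 250 cells/well, was judged by cellular ATP after compound treatment for 48 or 72 hr. Luminescence was imaged 10 min after CellTiter-Glo addition at room temperature.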
Luciferase inh: blocks purified firefly luciferase enzyme activity | AID 1347043 | purified P. pyralis luciferase, luminescence, biochemical | P08659 | Potency, µM (series often up to 115 µM), actives largely listed as inhibitors | 76,000 compounds, 2.5% hits; further: nearly all actives have a fitted effect of over 65% in size
Target sequence (P08659 whole entry, looked up): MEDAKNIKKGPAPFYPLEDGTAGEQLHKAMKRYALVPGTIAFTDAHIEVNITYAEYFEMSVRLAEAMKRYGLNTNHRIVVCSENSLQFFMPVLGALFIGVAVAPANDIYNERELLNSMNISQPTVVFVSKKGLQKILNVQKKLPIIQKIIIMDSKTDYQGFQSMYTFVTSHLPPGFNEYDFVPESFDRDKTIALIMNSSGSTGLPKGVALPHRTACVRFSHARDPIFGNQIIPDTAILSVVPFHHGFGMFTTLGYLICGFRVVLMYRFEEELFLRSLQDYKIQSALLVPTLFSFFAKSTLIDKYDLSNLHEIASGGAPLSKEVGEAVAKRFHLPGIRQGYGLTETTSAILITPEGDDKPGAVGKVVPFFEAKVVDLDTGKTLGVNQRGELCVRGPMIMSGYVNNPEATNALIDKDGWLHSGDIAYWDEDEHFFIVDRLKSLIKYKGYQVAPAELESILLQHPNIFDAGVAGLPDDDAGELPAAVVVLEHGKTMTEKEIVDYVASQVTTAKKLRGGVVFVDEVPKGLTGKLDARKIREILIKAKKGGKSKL
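Biochemical qHTS: compound (6-point titration) added to 10uM D-luciferin plus 10uM ATP in Tris acetate pH 7.5 buffer with Mg, Tween-20 and BSA, then purified enzyme at 10nM; light output imaged.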
GPT2 inh: inhibitors of human GPT2 alanine aminotransferase; Q8TD30; Recombinant GPT2, coupled pyruvate oxidase/HRP Amplex Red fluorescence; Potency, µM (doses to about 57.7 µM), inactives show at the highest dose activity change, negative = inhibition, usual class: inhibitors; 100,000 compounds, 0.25% hits; AID 1671188; further: nearly all actives have a fitted effect of over 60% in size
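Inhibition is scored from Amplex Red fluorescence generated when pyruvate oxidase and HRP act on pyruvate released by GPT2. Reactions contain 10ng/uL enzyme, 250uM a-KG and 2mM L-alanine and run 30 min at room temperature.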
hNpr1 antagonist: human Npr1 receptor antagonism. HEK293 hNpr1 GloSensor cGMP, ANP-stimulated luminescence. 76,000 compounds, 1.6% hits. Potency, µM (doses to about 46.3 µM), for the others: top-dose activity change, negative = inhibition, hits mostly inhibitors; calls by dose curve; further: nearly all actives have a fitted effect of over 60% in size
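HEK293 cells stably expressing human Npr1 and cGMP GloSensor pGS-40F, loaded 2 h with 2% GloSensor reagent, given compound 30 min at room temperature. Luminescence read before and 20 min after 0.1 nM hNppA.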
The depositor's hits bear a star; i = inactive; ? = inconclusive; . = no result given; ! = not confirmed by another sample; [ ] = dose if it differs, or a comment. Unless noted, the call rests on the fitted dose curve; in most records, active means well fitted curve in the direction sought with a large enough effect; inconclusive means small, poorly fitted or top-dose-only effect, or another doubt; inactive means no such curve, though single readings can be large; an effect the other way counts as inactive or inconclusive. On the % scale 0 is the no-effect control and ±100 the full control effect; potency means the concentration at half of the fitted maximal effect.

SMILES	NIH3T3 tox	HEK cytotox	Luciferase inh	GPT2 inh	hNpr1 antagonist
Cc1cc(C)cc(-c2ccccc2CN)c1	?	112µM*	.	-1%[88.5 µM]	.
O=C(NCc1ccc(F)cc1)c1cn2cc(-c3cccc(C(F)(F)F)c3)sc2n1	?	-24%	.	i	.
CN(C)c1ccc(C(=O)N[C@H]2CO[C@H]3[C@@H]2OC[C@@H]3Nc2nccc(-c3cccs3)n2)cc1	?	45µM*	?	3%	-26%
CC(C)C[C@@H]1N[C@H](C(=O)NC(C)C)Cc2cn(Cc3ccccn3)c3cccc1c23	45µM*	28µM*	i	?	-12%[70.6 µM]
O=C(c1cc2ccccc2[nH]1)N1CCNc2cnc(Nc3ccccc3)nc2C1	?	79µM*	?	-19%[88.5 µM]	?
COc1ccccc1C(=O)N1CCN(c2nccc(Nc3ccccc3Cl)n2)CC1	28µM*	?	.	i	.
OCc1ccc(-c2cc3c(ccn3Cc3cccnc3)c(C3=CCOCC3)n2)cc1	?	?	i	5%[88.5 µM]	3%[70.6 µM]
Cc1ccccc1CC(=O)N1CCC(Oc2ncccc2C(=O)N2CCCCC2)C1 (centres undefined)	-10%	4%	i	-8%	-3%
COCC1CN(C2CCC2)CC12CCN(C(=O)c1ccc(F)c(F)c1)CC2 (centres undefined)	?	?	i	2%	-21%
CN(Cc1ccccc1C(F)(F)F)C(=O)Nc1ccc(Cl)cc1	35µM*	?	i	-9%[88.5 µM]	-19%[70.6 µM]
Cn1cc(-c2ccc3c(n2)CN(Cc2ccc(F)cc2)C(=O)CO3)cn1	?	?	i	-4%[88.5 µM]	-16%[70.6 µM]
CC1=C[C@@H](CNC(=O)NC(C)C)[C@H](C(C)C)C[C@H]1Cc1nnc(-c2ccccc2F)o1	32µM*	79µM*	i	?	-19%[70.6 µM]
Cc1cnc(C(=O)N[C@@H]2CCC[C@@H]2C(=O)NCCc2ccccc2)cn1	-11%	0%	i	i	1%
COc1cc(CN2CCCCC23Cc2ccccc2CNC3=O)ccc1F (centres undefined)	?	?	.	-7%	.
N#Cc1cccnc1-c1ccc(C(=O)N2CCC(NC(=O)Cc3ccccn3)CC2)cc1	-27%	?	.	3%	.
COCCn1c(=O)c2c(n1Cc1ccccc1)CN(C(=O)CCc1ccccn1)CC2	?	-8%[172 µM]	i	i	1%[70.6 µM]
O=S(=O)(c1ccccc1)N1CCN(c2cc(C3CC(O)C3)ncn2)CC1 (centres undefined)	?	40µM*!	i	-11%	-21%
Cn1c(C(=O)NC(C)(C)C)cc2c1CCN(Cc1ccc(F)cc1)C2	-8%	?	?	-6%	1%
O=c1[nH]sc2cc(Cl)ccc12	.	.	.	14µM*	.
Cc1cc(C)n(CCC(=O)N2CC(Oc3ccc(-c4nc(-c5ccccc5)no4)cc3)C2)n1	?	32µM*	?	-8%	0.4µM*
COC1CN(c2cccc(F)c2)C12CCN(C(=O)COc1ccccc1)CC2 (centres undefined)	?	89µM*	i	i	-1%
COc1ccccc1C(=O)N1CCN(c2nccc(Nc3ccccc3F)n2)CC1	?	?	.	0%	.
COc1ccccc1-n1c(=O)c(C(=O)N2CCCC2)nc2cccnc21	-10%	1%	.	-1%	.
O=C(NCCn1ccn2nc(-c3ccc(F)cc3)cc2c1=O)c1cccc(Cl)c1	-27%	-43%	i	i	?
CCCCCC(=O)Nc1ccc([C@H]2OCC(=O)N(Cc3nccn3C)[C@@H]2CO)cc1	-18%[174 µM]	-15%[172 µM]	71µM*	-17%[88.5 µM]	10%[70.6 µM]
SMILES	NIH3T3 tox	HEK cytotox	Luciferase inh	GPT2 inh	hNpr1 antagonist
CC1=C[C@@H](CNC(=O)c2ccncc2)[C@H](C(C)C)C[C@H]1Cc1nnc(-c2ccncc2)o1	?	79µM*	i	i	?
COCC(=O)N1CCC(Oc2ccccc2C(=O)NCCc2ncccc2C)CC1	?	-9%	i	-13%	4%
CN(C)CCNC(=O)c1nc2nc(-c3ccccc3)c(Cl)cc2n1C	?	-24%[172 µM]	i	1%[88.5 µM]	-1%[70.6 µM]
Cc1ccc(C(=O)N2CCCC(N3C(=O)c4c(c(C)nn4-c4ccccc4)C3C)C2)cc1 (centres undefined)	?	45µM*	.	.	.
O=C(C1CCCC1)N1CCN(c2nccc(Nc3ccccc3F)n2)CC1	22µM*	?	.	i	.
O=C1CC2(CCN([S+](=O)([O-])c3cccc(C(F)(F)F)c3)CC2)Oc2cc(Cl)ccc21	?	32µM*	i	?	0%
Cc1cccc(-c2cccc(CN3CCC(N[S+](=O)([O-])c4ccccc4)CC3)c2)c1	25µM*	28µM*	.	-2%	.
O=[S+]([O-])(Nc1nncs1)c1ccc2c(c1)OCCN(Cc1ccncc1)C2	?	4%[172 µM]	i	-24%[88.5 µM]	-3%[70.6 µM]
CN1CCN([C@H]2CCN(C(=O)NCCc3ccccc3)C[C@H]2CCC(=O)O)CC1	i	3%	i	i	0%
CN(C(=O)COc1ccc(F)cc1)C1CCc2nn(CC3CC3)c(=O)n2CC1 (centres undefined)	-22%	-6%	i	i	3%
CCC1Oc2ccc(NC(=O)Cc3ccccc3)cc2CN(Cc2cccc(OC)c2)C1=O (centres undefined)	?	?	i	i	-15%
Cc1ccccc1N(C)C1CN(Cc2ccc(F)cc2)C1	-23%[138 µM]	?	.	-12%[88.5 µM]	.
N#Cc1ccc(CN2CCCCC23Cc2ccccc2CNC3=O)cc1 (centres undefined)	?	?	.	1%	.
COc1ccc(F)cc1-c1cccc(C(=O)NCCNC(=O)c2ccc(Cl)cc2)c1	?	45µM*	.	2%	.
COc1cccc(-c2ccc(CN3CCCC(NC(=O)c4ccccc4F)C3)cc2)c1 (centres undefined)	?	40µM*	.	i	.
CC(C)N1CCN(C2CCOC3(CCN(C(=O)C4CCCCC4)CC3)C2)CC1 (centres undefined)	-26%	-16%	.	-16%	.
COC(=O)c1cccc(NC(=S)N[C@@H]2C=C[C@@H](c3c(C)nn(-c4ccc(C(C)C)cc4)c3C)C2)c1	?	?	13µM*	-16%	?

Compound activity from PubChem BioAssay.
